Results filed as inconclusive are left out. Activity calls are given as the source filed them. Calls follow the shape of the dose curve; as a rule, active = well fitted activation curve with a large enough effect; inconclusive = small, poorly fitted or top-dose-only effect; inactive = no such curve, though single readings can be large or run the other way.
Biological target: Pyruvate kinase PKM (Homo sapiens) (UniProt P14618)
Assay: Confirmation Concentration-Response Assay for Activators of Human Muscle isoform 2 Pyruvate Kinase
Conditions: purified hPK-M2, Kinase-Glo ATP luminescence, 1 h; series mostly up to 57.5 µM
Text: NIH Chemical Genomics Center [NCGC] Matthew G. Vander Heiden, M.D., Ph.D. [Harvard Medical School, 77 Avenue Louis Pasteur, Boston, MA 02115] MLPCN Grant: 1 R03 MH085679-01 NCGC Assay Overview: Human pyruvate kinase muscle 2 (hPK-M2) enzyme was supplied as a highly purified (>95% pure) preparation from Harvard Medical School and assayed for its ability to generate ATP from ADP using phosphoenolpyruvate (PEP) as a substrate. ATP generation was detected in a coupled reaction by luciferase-mediated luminescence, an ATP-dependent process. Pyruvate kinase substrates, PEP and ADP, were present in the assay at Km and approximately 10-fold below Km respectively. The enzyme was assayed at an intermediate level of activity to screen for both inhibitors and activators.
NCGC Assay Protocol Summary: Three uL of substrate mix (at r.t.) in assay buffer (50 mM Imidazole pH7.2, 50 mM KCl, 7 mM MgCl2, 0.01% Tween 20, 0.05% BSA) was dispensed into white solid bottom 1,536 well microtiter plates so that the final concentrations of substrates in the assay were 0.1 mM ADP and 0.5 mM PEP. 23 nL of compound were delivered by a pin tool and 1 uL of enzyme mix (final concentration of 0.1 nM) in assay buffer (4 degree Celsius) was added. Plates were incubated at room temperature for 1 hour. Two uL of detection mix (Kinase-Glo, Promega; at 4 degree Celsius protected from light) was added and luminescence read by a ViewLux (Perkin Elmer) at 1 second exposure/plate. Data were normalized to the uninhibited (column 3) and AC100 inhibition (no enzyme in column 2). To monitor activation, the first column contained a titration of the activator, NCGC00031955-03 (16-point 1:2 dilutions in duplicate starting at 57 uM) and the first 16 rows of column 4 contained 57 uM of NCGC00031955-03.

Sequence of Pyruvate kinase PKM (Homo sapiens) (P14618 whole entry, looked up, canonical isoform): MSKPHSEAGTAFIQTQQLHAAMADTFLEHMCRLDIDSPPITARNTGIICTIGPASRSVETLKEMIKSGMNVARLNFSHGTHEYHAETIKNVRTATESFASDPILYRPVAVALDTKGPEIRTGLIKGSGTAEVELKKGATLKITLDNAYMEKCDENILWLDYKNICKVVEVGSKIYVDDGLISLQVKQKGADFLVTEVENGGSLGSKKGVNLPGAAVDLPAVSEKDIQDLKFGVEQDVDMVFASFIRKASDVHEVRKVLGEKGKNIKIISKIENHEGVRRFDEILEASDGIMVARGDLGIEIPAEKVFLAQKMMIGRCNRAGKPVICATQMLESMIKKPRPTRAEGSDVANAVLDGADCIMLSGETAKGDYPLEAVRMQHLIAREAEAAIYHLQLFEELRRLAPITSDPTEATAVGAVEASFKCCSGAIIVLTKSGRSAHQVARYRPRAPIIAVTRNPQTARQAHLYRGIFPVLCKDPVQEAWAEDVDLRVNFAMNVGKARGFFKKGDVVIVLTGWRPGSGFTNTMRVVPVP

| SMILES | Potency |
| --- | --- |
| O=S(=O)(/N=C(/Sc1ccccc1)c1ccccc1)c1ccccc1 | inactive |
| Cn1c2cc(S(C)=O)sc2c2cnn(Cc3ccccc3F)c(=O)c21 (stereo not given) | 16 nM (active) |
| Cc1cc2c(s1)c1cnn(Cc3ccc(F)cc3F)c(=O)c1n2C | 25.3 nM (active) |
| Cc1cccc(NC(=O)c2cnc3ccccn3c2=O)c1 | inactive |
| O=S(=O)(c1ccc2c(c1)OCCO2)N1CCCN(S(=O)(=O)c2c(F)cccc2F)CC1 | 566 nM (active) |
| O=C1NC(=S)S/C1=C1\Sc2ccccc2N1CCCS(=O)(=O)O | inactive |
| CC(C)N1C(=S)SC(C)(C)C1NO (stereo not given) | inactive |
| Cc1cc2c(s1)c1cnn(Cc3ccc(F)c(F)c3F)c(=O)c1n2C | 713 nM (active) |
| CCc1cc2c(s1)c1cnn(Cc3ccccc3F)c(=O)c1n2C | 63.5 nM (active) |
| O=S(=O)(NCCCCCNS(=O)(=O)c1c(F)cccc1F)c1ccc2c(c1)OCCO2 | 2010 nM (active) |
| COC(=O)c1cc2c(s1)c1cnn(Cc3ccccc3F)c(=O)c1n2C | 39.1 nM (active) |
| O=C1CN(S(=O)(=O)c2ccc3c(c2)OCCO3)CCN1S(=O)(=O)c1c(F)cccc1F | 2250 nM (active) |
| O=S(=O)(c1ccc(Cl)cc1)N1CCN(S(=O)(=O)c2ccc3c(c2)OCCO3)CC1 | 56.6 nM (active) |
| CC(=O)c1cc2c(s1)c1cnn(Cc3ccccc3F)c(=O)c1n2C | 7.1 nM (active) |
| O=S(=O)(c1ccc2c(c1)OCCO2)N1CCN(S(=O)(=O)c2c(F)ccc(O)c2F)CC1 | 31.8 nM (active) |
| C[C@H]1CN(S(=O)(=O)c2c(F)cccc2F)CCN1S(=O)(=O)c1ccc2c(c1)OCCO2 | 3570 nM (active) |
| Oc1ccc(-c2nnc(-c3ccc(O)cc3)nn2)cc1 | inactive |
| COc1ccc(S(=O)(=O)N2CCN(S(=O)(=O)c3c(F)cccc3F)CC2)cc1 | 56.6 nM (active) |
| Cc1cc2c(s1)c1cnn(Cc3cccc(F)c3)c(=O)c1n2C | 101 nM (active) |
| COc1cccc(S(=O)(=O)N2CCN(S(=O)(=O)c3ccc4c(c3)OCCO4)CC2)c1 | 63.5 nM (active) |

| SMILES | Potency |
| --- | --- |
| Cn1c2ccsc2c2cnn(Cc3ccccc3F)c(=O)c21 | 318 nM (active) |
| Cc1cc2c(s1)c1cnn(Cc3ccc(C(C)C)cc3)c(=O)c1n2C | 63.5 nM (active) |
| COc1cc(F)c(S(=O)(=O)N2CCN(S(=O)(=O)c3ccc4c(c3)OCCO4)CC2)c(F)c1 | 17.9 nM (active) |
| Cc1cc2c(s1)c1cnn(Cc3ccc(S(C)(=O)=O)cc3)c(=O)c1n2C | 4500 nM (active) |
| Cc1cc2c(s1)c1cnn(Cc3cccc(F)c3F)c(=O)c1n2C | 113 nM (active) |
| S=C1NC(c2ccccc2)N2C(=S)NC(c3ccccc3)N12 (stereo not given) | inactive |
| O=S(=O)(c1ccc2c(c1)OCCO2)N1CCN(S(=O)(=O)c2cc(F)c(F)cc2F)CC1 | 71.3 nM (active) |
| CC(O)c1cc2c(s1)c1cnn(Cc3ccccc3F)c(=O)c1n2C (stereo not given) | 113 nM (active) |
| O=S(=O)(c1ccc2c(c1)OCCCO2)N1CCN(S(=O)(=O)c2c(F)cccc2F)CC1 | 80 nM (active) |
| Cc1cc2c(s1)c1cnn(Cc3cccc(Cl)c3)c(=O)c1n2C | 101 nM (active) |
| O=S(=O)(NC1CCN(S(=O)(=O)c2c(F)cccc2F)CC1)c1ccc2c(c1)OCCO2 | 3570 nM (active) |
| Cn1c2cc([N+](=O)[O-])sc2c2cnn(Cc3ccccc3F)c(=O)c21 | 12.7 nM (active) |
| O=S(=O)(c1c(F)cccc1F)N1CCN(S(=O)(=O)c2c(F)cccc2F)CC1 | 50.5 nM (active) |
| Cc1cc2c(s1)c1cnn(Cc3cc(C(F)(F)F)cc(Cl)c3F)c(=O)c1n2C | 20.1 nM (active) |
| O=S(=O)(c1ccc2c(c1)OCO2)N1CCN(S(=O)(=O)c2c(F)cccc2F)CC1 | 127 nM (active) |
| Cn1c2cc(B(O)O)sc2c2cnn(Cc3ccccc3F)c(=O)c21 | 6350 nM (active) |
| Cc1cc2c(s1)c1cnn(Cc3ccccc3Cl)c(=O)c1n2C | 113 nM (active) |
| CCN1CCc2c(sc(NC(=S)NC(=O)c3ccccc3)c2C#N)C1 | inactive |
| O=S(=O)(NCCCCNS(=O)(=O)c1c(F)cccc1F)c1ccc2c(c1)OCCO2 | 5050 nM (active) |
| O=S(=O)(NC1CCN(S(=O)(=O)c2c(F)cccc2F)C1)c1ccc2c(c1)OCCO2 (stereo not given) | 11300 nM (active) |
